This is a sample that favours compounds with a hit; in the whole collection about 4.3% have one here.
Giardia killer = Small Molecules that selectively kill Giardia lamblia: qHTS; Giardia lamblia trophozoite viability; activity change, % at 7.66 µM, hits read low; 340,000 tested, 0.15% active; AID 540267, 2011; in the data active = activity change below about -80%; inconclusive = between about -30% and that limit;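 note: parasites exposed to compound for two days anaerobically before the ATP read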
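Anaerobic 48 hrs incubation at 37 deg C of 100 trophozoites/well with test compounds; ATPLite 1-Step luminescence, 15-30 min RT, reports cellular ATP as viability.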
SW480 rereplic = A quantitative high throughput screen for small molecules that induce DNA re-replication in SW480 colon adenocarcinoma cells. SW480 DNA re-replication, Hoechst DNA content imaging, 48 h. Potency, µM (series often up to 46.1 µM), actives largely listed as activators. 340,000 tested, 1.8% active. AID 624297, 2012; note: nearly all actives have a fitted effect of over 55% in size
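First, 250 cells per well were seeded. Next, compound or vehicle (23 nL) was pinned in, plates sat 48 hr at 37 C. Finally Hoechst was added for 40 min before fluorescence scanning.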
MCF10A rerep = A quantitative high throughput screen for small molecules that induce DNA re-replication in MCF 10a normal breast cells; 350,000 tested, 2.9% active; AID 624296, 2012; MCF 10A DNA re-replication, Hoechst nuclear intensity, 48 h; Potency, µM (series often up to 46.1 µM), most hits filed as activators; note: nearly all actives have a fitted effect of over 50% in size
uPA generation = qHTS for Inhibitors of Cell Surface uPA Generation | Potency, µM (series often up to 38.3 µM), most hits filed as inhibitors | 330,000 tested, 0.31% active | cell surface uPA generation assay, qHTS; active = well fitted inhibition curve with a large enough effect; inconclusive = small, poorly fitted or top-dose-only effect; inactive = no such curve, though single readings can be large or run the other way; tested in mouse RAW 264.7 cells; note: nearly all actives have a fitted effect of over 55% in size
A number is an active result; – = inactive; ? = inconclusive; · = not tested or not shown; [ ] = remark or other dose. Unless noted, calls come from the whole dose curve; as a rule, active = well fitted activation curve with a large enough effect; inconclusive = small, poorly fitted or top-dose-only effect; inactive = no such curve, though single readings can be large or run the other way.

SMILES	Giardia killer	SW480 rereplic	MCF10A rerep	uPA generation
O=C(CCN1CCCC1)Nc1ccccc1	–	–	–	–
Cn1c(C(=O)N2CCc3ccccc3C2)cc2oc3ccccc3c21	–	–	?	–
O=C(N/N=C\c1ccc([N+](=O)[O-])s1)C1COc2ccccc2O1 (centres undefined)	-85	–	–	?
C=CCn1c(NCCc2ccccc2)nc2c1c(=O)n(C)c(=O)n2C	?	–	–	–
Cc1ccc(Nc2nc(Nc3ccc(Cl)cc3)nc(N3CCOCC3)n2)cc1	–	·	·	·
CSc1ccc(CCCCCCOC(=O)C(C)(C)C)cc1	–	–	–	–
CSc1cccc(NC(=O)CCc2ccccc2)c1	–	?	–	–
CC1CCCCN1CCCOC(=O)c1ccccc1 (centres undefined)	·	–	?	·
CN1Cc2c(N3CCOCC3)nc3sc(C#N)c(N)c3c2CC1(C)C	–	–	–	–
COc1cc(/C=C/c2nnc3c4ccccc4ncn23)cc(OC)c1OC	–	–	?	–
CCOc1ccc2c(S(=O)(=O)O)cccc2c1[N+](=O)[O-]	–	–	–	–
CCN(CC)C1=NS(=O)(=O)c2cc([N+](=O)[O-])ccc21	–	11.6µM	?	–
NC(=O)c1c(N)sc(=S)n1-c1ccccc1	–	–[9.22 µM]	6.5µM	–
COC(=O)/C=c1/s/c(=C(/C#N)C(=O)N2CCCCC2)n(-c2ccccc2)c1=O	–	0.33µM	–	–
O=c1c2ccccc2[nH]c2ccccc12	–	18µM	–	–
Cc1occc1C(=O)N/N=C/C=C/c1ccc(N(C)C)cc1	–	0.012µM	?	–
CCOC(=O)c1c(NC(NC(C)=O)C(Cl)(Cl)Cl)sc2c1CCCC2 (centres undefined)	–	–	21µM	–
N#C/C(=C/c1ccc(-c2ccc(S(N)(=O)=O)cc2)o1)c1nc2ccccc2s1	–	10µM	3.7µM	–
CC(Oc1ccc2ccc(=O)oc2c1)C(=O)N1CCOCC1 (centres undefined)	–	–	–	–
COc1ccc(-c2ccc(CCC(=O)O)n2-c2ccccc2O)cc1	–	21µM	1.8µM	?
CCOc1ccc(C(=O)CCN2CCCCCC2)cc1	–	?	3.3µM	–
Cc1sc2nc3c(SC(C)C(=O)O)cc(C(=O)c4ccccc4O)cn3c(=O)c2c1C (centres undefined)	–	–	16µM	–
COc1ccc(S(=O)(=O)NCC2CCC(C(=O)O)CC2)cc1 (centres undefined)	–	–	–	–
Cc1cc(/C=C(\C#N)C(=O)NC2CCCCCC2)c(C)[nH]1	–	–	–	–
CCCC/C=C1/CCC(CN(C)C)C1=O (centres undefined)	–	?	5.8µM	–
SMILES	Giardia killer	SW480 rereplic	MCF10A rerep	uPA generation
CC(C)(C)OC(=O)N1C2C=CC1C1=COCCN1C2=O (centres undefined)	–	·	·	·
OCC1OC(n2cnc3c(/C=C(\O)c4ccccc4)ncnc32)C(O)C1O (centres undefined)	–	?	5.8µM	–
CCOC(=O)NC(=O)/C(C#N)=N\Nc1ccc(Cl)cc1	–	–	–	–
C=C(C)C(O)CC/C(C)=C/Cc1c(O)ccc(C(=O)/C=C/c2ccc(O)cc2)c1O (centres undefined)	–	?	21µM	–
CCOC(=O)/C(C#N)=C\c1ccc(O)c(OC)c1	–	–	?	–
Cc1cccc(C)c1-n1c(C)cc(/C=N\Nc2ccc([N+](=O)[O-])cn2)c1C	–	?	5.2µM	–
CCOc1cc(/C=C2\CCCC(C(=O)C(F)(F)F)=C2O)ccc1O	–	?	18.4µM	–
CC(C)Cc1c2c([nH]c(=S)c1C#N)CCCC2	–	13µM	–	–
CCCCCCCCCCCCCCCC[n+]1cccc(C(=O)N(CC)CC)c1	–	21µM	?	?
CCc1nnc(NC(=O)CCc2c[nH]c3ccccc23)s1	–	–	–	–
NC(=O)NN=C1c2cc(S(=O)(=O)N3CCOCC3)ccc2-c2ccc(S(=O)(=O)N3CCOCC3)cc21	–	·	·	·
CCOC(=O)c1ccccc1NC(=O)Cn1c(-c2nonc2N)nc2ccccc21	–	0.92µM	0.461µM	–
O=C(CSc1ccc(Cl)cc1)Nc1cccc(-c2nc3ccccc3[nH]2)c1	–	–	18µM	–
CCOC(=O)c1c(N)sc2c1CCN(Cc1ccccc1)C2	·	–	?	·
O=C(C=Cc1ccccc1)CC(c1ccccc1)N1CCOCC1 (centres undefined)	–	3.66µM	3.66µM	–
Cc1ccc(NC(=O)COC(=O)c2nn(-c3ccc(Cl)cc3)cc2O)cc1	–	–	?	–
CC(C)(C)NCC(=Cc1ccccc1)C(=O)c1ccccc1	–	5.2µM	1.8µM	–
O=C(CCCN1C(=O)/C(=C/c2ccc(F)cc2)SC1=S)NCCCn1ccnc1	–	–	21µM	–
NS(=O)(=O)c1cc(C(=O)Nc2ccc3c(c2)CCC3)ccc1Cl	–	–	–	–
Cc1ccccc1[C@@]1(C)ON(c2ccccc2C(F)(F)F)C1=O	–	–	?	?
O=C(Nc1ccc(Cl)c(S(=O)(=O)N2CCOCC2)c1)c1ccc(OCC2CCCO2)cc1 (centres undefined)	–	–	18µM	–
O=C1N=c2ccccc2=C1c1sc(=S)n(-c2ccc(O)cc2)c1O	–	–	–	–
Cc1ccc(NC(=O)CCC(=O)N/N=C/c2cccs2)cc1C	–	?	–	–
COc1ccc(C(=O)OCC(=O)Nc2sccc2C(N)=O)cc1OC	–	–	–	–
CCOc1ccccc1NC(=S)N1CCN(c2ccccc2F)CC1	–	–	–	–
SMILES	Giardia killer	SW480 rereplic	MCF10A rerep	uPA generation
CCOC(=O)c1[nH]c(C)c(C(=O)Nc2cc(OC)ccc2OC)c1C	–	1.26µM	0.631µM	·
O=C(NN=Cc1ccc(O)cc1)C(=O)NN=Cc1ccc(O)cc1	–	–	–	–
CC1=CC2C(C3C=CC2(C)C(=O)C3(C)O)C(C)(O)C1=O (centres undefined)	–	–	–	–
COC(=O)CNC(=O)COC(=O)/C=C/c1ccccc1[N+](=O)[O-]	–	–	5.8µM	–
O=C(O)c1ccc(NC2=C(N3CCOCC3)C(=O)c3ccccc3C2=O)cc1	–	·	–	–
CCN(Cc1ccc(OC)c(COC)c1)CC1CCCN(CCc2cccc(F)c2)C1 (centres undefined)	–	?	3.7µM	–
C#CCNC(=O)C1=C[C@H](c2ccc(C#C)cc2)C[C@H](OCc2ccc(CO)cc2)O1	–	?	–	–
Cc1ccc(/C=C2\SC(=S)N(C3CCS(=O)(=O)C3)C2=O)o1 (centres undefined)	–	16µM	–	?
COc1ccccc1N1CCN(CC(=O)Nc2cc(C)nn2-c2nc(C)cc(C)n2)CC1	–	9.2µM	–	?
COC(=O)CSc1[nH]c2ccccc2c1[N+](=O)[O-]	–	–	15µM	–
COc1cccc([C@@H]2Oc3ccc(OC)cc3C(=O)[C@H]2OC(=O)Nc2cc(OC)c(OC)c(OC)c2)c1	–	–	–	–
COc1cc(/C=C(\C#N)c2nc3ccc(C)cc3[nH]2)cc([N+](=O)[O-])c1O	–	?	–	–
